The panel holds about 83,000 compounds, 20% with a hit somewhere; the sample as a whole holds those more often.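 Assay: single dose, 48 h. Readout: percent growth (0 = no net growth; negative = cell death). Active: <10.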 A number with no mark means an inactive call. Calls of active or inactive are those of the source. *1 amine or outer side, *2 acyl side, *3 side chain or, on linkers, in order; H or OH if unused. Where a SMILES comes first, the peptide text is derived from it. Bridges are numbered along the chain shown (N, C = ends). Roman numbers before positions name the chains, in order. [ ]: non-standard residue; d: D form. The star is where a group is joined. Actinocin(1to9) = Cc1c2oc3c(C)ccc(C(=O)[*:2])c3nc-2c(C(=O)[*:1])c(N)c1=O; X5 = CCC(=O)CC1CC(C)CC(C(=O)[*:2])N1[*:1]; NMeV = CN[CH](C(=O)O)C(C)C; X4 = CCCCCCCCC(C)C(=O)*; Aib = CC(C)(N)C(=O)O; X6 = CC(CN(C)CCO)N*; Sar = CNCC(=O)O
Columns and labels:
Test in all cases: NCI-60 one-dose screen, 48 h (100 = growth as untreated, 0 = no growth, -100 = all killed)
Settings in all cases: 10 µM unless noted
NCI-H23 lung = tested on: NCI-H23 lung
NCI-H226 lung = tested on: NCI-H226 lung
NCI-H322M lung = tested on: NCI-H322M lung
NCI-H460 lung = tested on: NCI-H460 lung
HOP-92 NSCLC = tested on: HOP-92 NSCLC
NCI-H522 lung = tested on: NCI-H522 lung
A549/ATCC NSCLC = tested on: A549/ATCC NSCLC
786-0 renal = tested on: 786-0 renal
COLO 205 colon = tested on: COLO 205 colon
HOP-62 NSCLC = tested on: HOP-62 NSCLC

| Structure (SMILES) | growth (NCI-H23 lung) | growth (NCI-H226 lung) | growth (NCI-H322M lung) | growth (NCI-H460 lung) | growth (HOP-92 NSCLC) | growth (NCI-H522 lung) | growth (A549/ATCC NSCLC) | growth (786-0 renal) | growth (COLO 205 colon) | growth (HOP-62 NSCLC) [%] |
| --- | --- | --- | --- | --- | --- | --- | --- | --- | --- | --- |
| O=C(/C=C/c1ccccc1)c1ccccc1O | 82.3% | 91.6% | 90.2% | 93.2% | 74.4% | 69.6% | 83.9% | 79.7% | 105% |  |
| Oc1ccc(Br)cc1Sc1cc(Br)ccc1O | 9.64% (active) | 98.2% | 92% |  | 22.1% |  | 50.6% | 100% | 113% | 84.7 |
| CC(/C=N/NC(N)=S)Cc1ccc(C(C)C)cc1 (stereo not drawn) | 51% | 66.6% | 104% |  | 69.9% | -26.6% (active) | 89.5% | 51% | 68% | 89.1 |
| COc1cc(NC(=O)C2=C(C)NC(C)=C(C(=O)Nc3cc(OC)c(Cl)cc3OC)C2c2cccc([N+](=O)[O-])c2)c(OC)cc1Cl | 34.6% | 45.7% | 46.3% | 36.8% | 13.2% | 46.8% | 35.7% | 39% | 50.5% |  |
| Nc1ccc(Oc2ccccc2)c(Cl)c1 | 108% | 94.2% | 86.3% |  | 82.6% | 108% | 94.6% | 84.9% | 96.2% | 86.6 |
| COc1c(C)c2c(c(O)c1C/C=C(\C)CCC(=O)O)C(=O)OC2 | 33.9% | 58.8% | 38.3% |  | 73.9% | 19.4% | 11.6% | 21.3% | 39.3% | 46.6 |
| CCCCCCCCC(C)C(=O)N1CCCC1C(=O)N1C(CC(=O)CC)CC(C)CC1C(=O)NC(C)C(=O)NC(C)(C)C(=O)NC(C)(C)C(=O)NC(C(=O)NC(C)C(=O)NC(C)(C)C(=O)NC(C)(C)C(=O)NC(C)CN(C)CCO)C(C)CC (stereo not drawn) (X4-P[X5]A[Aib][Aib]IA[Aib][Aib]-X6; configuration not given here) | 195% | -50.7% (active) | 21.2% | -83.7% (active) | -23.8% (active) | -62.9% (active) | -62% (active) | -53.7% (active) | -75.9% (active) |  |
| Cc1nn(CCO)c(C)c1N=[N+]([O-])c1c(C)nn(CCO)c1C | 87% | -28.5% (active) | 98.5% | 76.3% | -47.7% (active) | -78% (active) | 50.5% | -82.3% (active) | -85.6% (active) |  |
| CCC(C)C1NC(=O)C(NC(=O)c2c3nc4c(C(=O)NC5C(=O)NC(C(C)CC)C(=O)N6CCCC6C(=O)N(C)CC(=O)N(C)C(C(C)C)C(=O)OC5C)ccc(C)c4oc-3c(C)c(=O)c2N)C(C)OC(=O)C(C(C)C)N(C)C(=O)CN(C)C(=O)C2CCCN2C1=O (stereo not drawn) (I: TIP[Sar][NMeV] / II: TIP[Sar][NMeV]; ester I:1-I:C, II:1-II:C; linker I:N-II:N via Actinocin(1to9); configuration not given here) | -51.1% (active) | -16% (active) | -2.5% (active) | -19.6% (active) | -16.6% (active) | -45.5% (active) | -15.2% (active) | -20.8% (active) | -67.6% (active) |  |
| CCN1CCCC(Nc2cc(C)nc(/N=C(/N)Nc3ccc(Cl)c(Cl)c3)n2)C1 (stereo not drawn) | 33.2% | 32.2% | -17.1% (active) | -18.8% (active) | -68.4% (active) | -69.5% (active) |  | -82.7% (active) | -77.6% (active) |  |
| Nc1nc2ncc(CNc3ccc(C(=O)NC(CCC(=O)NC(CCC(=O)NC(CCC(=O)NC(CCC(=O)NC(CCC(=O)O)C(=O)O)C(=O)O)C(=O)O)C(=O)O)C(=O)O)cc3)nc2c(=O)[nH]1 (stereo not drawn) | 101% | 113% |  | 120% | 95.3% | 96.9% | 104% | 105% | 113% | 100 |
| CN1CCC(CN2c3ccccc3Sc3ccccc32)C1 (stereo not drawn) | 88.9% | 111% |  | 101% | -0.214% (active) | 86.2% | 90.7% | 69% | 84.6% | 91.5 |
| CSc1nc(C)c(C(=O)CCN2CCN(c3ccccn3)CC2)s1 | 106% | 107% | 107% | 106% |  | -64.2% (active) | 102% | 101% |  |  |
| Oc1ccc(Cl)cc1Cc1cc(Cl)ccc1O | -12.5% (active) | 96.7% | 79.6% | 11.5% |  | 5.48% (active) |  | 75.5% | 110% |  |
| Nc1ccc(C(=O)/C=C/c2ccccc2)cc1 | 96.5% | 105% | 90.8% | 100% | 88.3% | 80.8% | 91.5% | 86.2% | 119% |  |
| Nc1nc(N)c2cc(Sc3cccc(C(F)(F)F)c3)ccc2n1 | 40.3% | 57.6% |  | 14.9% | 28.5% | 35.4% | 12.7% | 19.2% | -75.9% (active) | 61.3 |
| CC(C)c1ccc(Nc2n[nH]c(=S)s2)cc1 | 87.1% | 105% | 102% | 114% | 82.6% |  | 101% | 96.8% | 116% |  |
| NNc1ccc(Cl)cc1Cl | 82.7% | 86.3% |  | 97.5% | 55.2% | 53.6% | 82.9% | 86.5% | 91.5% | 64.9 |
| O=C1C=CC(=O)N1c1ccc(O)cc1 | 103% | 101% |  | 104% | 101% | 104% | 103% | 98.3% | -37% (active) | 104 |
| CCCCCCCCCCCC[S+](C)CC(=O)[O-] (stereo not drawn) | 25.9% | 44.3% | 89.4% |  | 30.7% | 46.5% | 68.4% | 23.3% | 2.95% (active) |  |
| COc1ccc2nc3cc([N+](=O)[O-])ccc3c(NNc3ccccc3)c2c1 | 66.6% | 63.8% |  | 82.4% | 14.8% | 85% | 95.2% | -18.8% (active) | 99.8% | 37 |
| c1ccc2sc(SSN3CC4CCC(CC4)C3)nc2c1 | 107% | 100% | 96% | 115% | 110% | 28.9% |  | 129% | 128% |  |
| Cc1cc2nc(CC(=O)c3ccncc3)c(=O)[nH]c2cc1C | 94.2% | 87.4% |  | 95.2% | 92.8% | 87.6% | 98.5% | 87.7% | 130% | 95 |
| CC1(C)OCC(COC(c2ccccc2)(c2ccccc2)c2ccccc2)O1 (stereo not drawn) | 104% | 92.1% |  | 104% | 89.4% | 88.8% | 86.3% | 104% | 109% | 96.1 |
| COc1ccc2c(c1OC)OCC(CN(C)C)C2=O (stereo not drawn) | 104% | 97.6% | 111% | 122% | 52.1% | -81% (active) |  | 92.7% | -75.2% (active) |  |
| CCCCCCCCCCCCCCCCCC[S+](C)CC (stereo not drawn) | 36.3% | 17.5% |  | 33.6% | 27.3% | 30.2% | 42.3% | 29.1% | -38% (active) | 15.6 |
| Cc1nnc(N/N=C/c2ccc([N+](=O)[O-])o2)[nH]c1=O | 22.6% | 16.2% |  | 11.3% | -35.8% (active) | 17.1% | 28.5% | 14.9% | -56.5% (active) | 11.3 |
